Records with an inconclusive call do not appear. Entries that show only a call come without a potency. Values without a mark were called inactive. Calls of active or inactive are those of the source. Calls come from the whole dose curve.
Experiment: Cytotoxicity counterscreen for inhibitors of SARS-CoV-2 cell entry (AID 1645845); note: nearly all actives have a fitted effect of over 50% in size
Conditions: cell viability (SARS-CoV-2 entry assay cells); series mostly up to 57.1 µM
Outline: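 HEK293-ACE2 cells (Expi293F stably expressing human ACE2) seeded overnight, then compound for 1 h plus 48 h at 37C. Viability as ATP content by luminescence; normalized to wells with cells and media-only wells.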
With CC1CCCC(C)N1C(=S)Nc1cccc(C(F)(F)F)c1 (centres undefined) the Potency was “inactive”.
In the case of CN1N=C2CCN(C(=O)[C@H](COCc3ccccc3)NC(=O)C(C)(C)N)C[C@]2(Cc2ccccc2)C1=O, the Potency is reported as “inactive”.
For OC(c1ccccc1)(c1ccccc1)C12CC[N+](CCOCc3ccccc3)(CC1)CC2, the Potency was “inactive”.
For C=CC1(C)CC(=O)C2(O)C(C)(O1)C(OC(C)=O)C(OC(=O)CCN(C)C)C1C(C)(C)CCC(O)C12C (centres undefined), the Potency was “inactive”.
With CN[C@@H]1[C@@H](O)[C@@H](O[C@@H]2[C@@H](O)[C@H](OC3O[C@H](CN)[C@@H](O)[C@H](O)[C@H]3O)[C@@H](N)C[C@H]2NC(=O)[C@@H](O)CN)OC[C@]1(C)O (some centres undefined) the Potency was “inactive”.
With COc1ccc(CNCC(O)COc2ccc3[nH]c(=O)ccc3c2)cc1OC (centres undefined) the Potency was “inactive”.
In the case of C[N+]1(C)CCN(CC(O)(c2ccccc2)C2CCCCC2)CC1 (centres undefined), the Potency is reported as “inactive”.
With O=P(O)(O)OC1C(OP(=O)(O)O)C(OP(=O)(O)O)C(OP(=O)(O)O)C(OP(=O)(O)O)C1OP(=O)(O)O (centres undefined) the Potency was “inactive”.
For CNCc1cc(-c2ccccc2F)n(S(=O)(=O)c2cccnc2)c1, the Potency was “inactive”.
In the case of [Mn].[O]=[Mn][OH].[O]=[Mn][OH], the Potency is reported as “inactive”.
For C[C@]12C=CC(=O)C=C1CC[C@@H]1[C@@H]2[C@@H](O)C[C@@]2(C)[C@H]1CC[C@]2(O)C(=O)COP(=O)(O)O, the activity change, negative = cytotoxicity was -0.915% [at 11.3 µM].
In the case of COc1cc(N)cn[n+]1-c1ccccc1, the Potency is reported as “inactive”.
With CC1CCCCN1CCCOC(=O)c1ccccc1 (centres undefined) the Potency was “inactive”.
For CCCCCCCCCCCCOC(=O)CS(=O)(=O)O, the Potency was “inactive”.
For CCCCN(CCCC)C(=S)[S-].CCCCN(CCCC)C(=S)[S-].[Zn+2], the Potency was “inactive”.
With CCC(=O)O[C@@H](OP(=O)(CCCCc1ccccc1)CC(=O)N1C[C@H](C2CCCCC2)C[C@H]1C(=O)O)C(C)C (some centres undefined) the outcome was “inactive [at 11.3 µM]”.
In the case of O=C(Nc1ccc(O)cc1)c1ccccc1O, the Potency is reported as “inactive”.
With C=C1c2c(Cl)ccc(O)c2C(O)=C2C(=O)[C@@]3(O)C(O)=C(C(N)=O)C(=O)[C@@H](N(C)C)[C@@H]3[C@@H](O)[C@H]12 the Potency was “inactive”.
For Oc1cc(O)cc(O)c1, the Potency was “inactive”.
For CC(OC(=O)NCC1(CC(=O)O)CCCCC1)OC(=O)C(C)C (centres undefined), the Potency was “inactive”.
For O=C(O)C(O)C(O)C(=O)O (centres undefined), the Potency was “inactive”.
In the case of NC(N)=NCC1COC2(CCCCC2)O1 (centres undefined), the Potency is reported as “inactive”.
In the case of COC(=O)[C@@H](N)CS, the Potency is reported as “inactive”.
In the case of CC1(C)C[C@H]1C(=O)N/C(=C\CCCCSC[C@@H](N)C(=O)O)C(=O)O, the Potency is reported as “inactive”.
With CCCCCCCCCCCCCCCC(=O)OCC(O)C1OC(=O)C(O)=C1O (centres undefined) the Potency was “inactive”.
With Cc1c(C)c2c(c(C)c1OC(=O)CCC(=O)O)CC[C@@](C)(CCC[C@H](C)CCC[C@H](C)CCCC(C)C)O2 the Potency was “inactive”.
In the case of COc1nc2ccc(Br)cc2cc1[C@@H](c1ccccc1)[C@@](O)(CCN(C)C)c1cccc2ccccc12, the Potency is reported as “inactive”.
For CCOc1nc2cccc(C(=O)O)c2n1Cc1ccc(-c2ccccc2-c2noc(=O)[nH]2)cc1, the Potency was “inactive”.
With CC[C@H]1OC(=O)C[C@@H](O)[C@H](C)[C@@H](O[C@@H]2O[C@H](C)[C@@H](O)[C@H](N(C)C)[C@H]2O)[C@@H](CCN2C[C@H](C)C[C@H](C)C2)C[C@@H](C)C(=O)/C=C/C(C)=C/[C@@H]1CO[C@@H]1O[C@H](C)[C@@H](O)[C@@H](OC)[C@H]1OC the Potency was “inactive”.
With O=C(O)[C@H]1OC(O)[C@H](O)[C@@H](O)[C@@H]1O (some centres undefined) the Potency was “inactive”.
In the case of CCCCC(O)c1ccccc1 (centres undefined), the Potency is reported as “inactive”.
With CC(C)(C)C(=O)OCOC(=O)[C@@H]1N2C(=O)[C@@H](N=CN3CCCCCC3)[C@H]2SC1(C)C the Potency was “inactive”.
For NC(=O)C1(N2CCCCC2)CCN(CCCN2c3ccccc3CCc3ccccc32)CC1, the Potency was 31.6 µM (active).
In the case of C[N+](C)(C)CC(O)CC(=O)O (centres undefined), the Potency is reported as “inactive”.
With N[C@H](Cc1cnc[nH]1)C(=O)O the Potency was “inactive”.
In the case of CC(C)(C)NC(=O)N[C@H](C(=O)N1C[C@H]2[C@@H]([C@H]1C(=O)NC(CC1CCC1)C(=O)C(N)=O)C2(C)C)C(C)(C)C (some centres undefined), the Potency is reported as “inactive”.
With CN1c2c(nc(N)[nH]c2=O)NC[C@@H]1CNc1ccc(C(=O)N[C@@H](CCC(=O)O)C(=O)O)cc1 the outcome was “inactive [at 5.25 µM]”.
In the case of Cc1cccc(C)c1N(CCCc1cccnc1)C(=O)C(C)N (centres undefined), the Potency is reported as “inactive”.
For O=P(O)(O)OC(CO)CO, the Potency was “inactive”.
Potency is the fitted concentration of half-maximal effect.
